Structures can show the parent of a compound that is named as a salt.

Experimental findings from the supplement of paper PMC9950053 are described below.

For this test, the system named is Danio rerio larvae (5 dpf). As to the kind of experiment: habituation (activity change first vs second 5 min of 1-s interval sound, period 17) minus DMSO control (percentage points); higher = larger habituation measure than DMSO larvae. Conditions: 10 µM; exposure time: 3 h pre-incubation + 3 h imaging. On the procedure: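 Wild-type 5 dpf zebrafish larvae (n=48 per drug, 96-well plates, 28.5 °C) were exposed to Tocris FDA-approved library compounds at 10 µM (0.1% DMSO) for 3 h before and 3 h during imaging. Images were taken every 6 s during visual (moving coloured lines) and acoustic stimuli, and larvae were tracked with the DeepLabCut-based Z-LaP Tracker. Each behavioural measure is the treated-group mean minus the DMSO vehicle control mean (n=844), in percentage points. This mapping covers compounds with 4-character plate codes.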
As to `COC(=O)C1=C(C)NC(C)=C(C(=O)OC(C)C)C1c1cccc2nonc12` (stereo not given) [Isradipine], the habituation is -15.1.

Consider `NC(=O)c1ncn([C@@H]2O[C@H](CO)[C@@H](O)[C@H]2O)n1` [Ribavirin], for which the habituation was found to be 0.859.

Turning to `CC(=O)O[C@]1(C(C)=O)CC[C@H]2[C@@H]3C=C(C)C4=CC(=O)CC[C@]4(C)[C@H]3CC[C@@]21C` [Megestrol Acetate], the habituation is -3.62.

For the compound `Brc1c(NC2=NCCN2)ccc2nccnc12`, the habituation was -6.57.

As for `CC1(C)O[C@@H]2[C@@H](CO[C@@]3(COS(N)(=O)=O)OC(C)(C)O[C@@H]23)O1` [Topiramate], the habituation was -1.06.

Consider `CCOC(=O)c1ncn2c1CN(C)C(=O)c1cc(F)ccc1-2` [Flumazenil], for which the habituation was -2.62.

`COc1cc(Nc2c(C#N)cnc3cc(OCCCN4CCN(C)CC4)c(OC)cc23)c(Cl)cc1Cl` [Bosutinib]: the habituation was found to be 1.4.

Regarding `COc1ccccc1OCCNCC(O)COc1cccc2[nH]c3ccccc3c12` (stereo not given) [Carvedilol], the habituation was -0.0437.

With `CC(C)n1c(/C=C/C(O)CC(O)CC(=O)O)c(-c2ccc(F)cc2)c2ccccc21` (stereo not given) [Fluvastatin sodium], the habituation turned out to be 2.02.

For `Cc1cc(C2CCCCC2)n(O)c(=O)c1` [Ciclopirox], the habituation was -2.51.

Consider `CC(C)c1ccc2oc3nc(N)c(C(=O)O)cc3c(=O)c2c1` [Amlexanox], for which the habituation is -2.56.

As to `CCCCC(=O)N(Cc1ccc(-c2ccccc2-c2nnn[nH]2)cc1)[C@H](C(=O)O)C(C)C` [Valsartan], the habituation was 2.48.

Turning to `C[C@]12CCC(=O)C=C1CC[C@@H]1[C@@H]2[C@@H](O)C[C@@]2(C)[C@H]1CC[C@]2(O)C(=O)CO` [Hydrocortisone], the habituation is 4.44.

For `CN(C)CC/C=C1/c2ccccc2COc2ccc(CC(=O)O)cc21` [Olopatadine hydrochloride], the habituation is -0.266.

As to `CC(C)CN(C[C@@H](O)[C@H](Cc1ccccc1)NC(=O)O[C@H]1CO[C@H]2OCC[C@H]21)S(=O)(=O)c1ccc(N)cc1` [Darunavir], the habituation came out at 0.657.

On to `CN(CCOc1ccc(NS(C)(=O)=O)cc1)CCc1ccc(NS(C)(=O)=O)cc1` [Dofetilide], for which the habituation is 5.62.

With `COc1ccc(-c2ccc3cc(C(=O)O)ccc3c2)cc1C12CC3CC(CC(C3)C1)C2` [Adapalene], the habituation was determined as 1.1.

Turning to `CCOC(=O)C1=C(C)NC(C)=C(C(=O)OC)C1c1cccc(Cl)c1Cl` (stereo not given) [Felodipine], the habituation was -11.4.

Take `CN1CCN2c3ncccc3Cc3ccccc3C2C1` (stereo not given) [Mirtazapine]: the habituation was -1.26.

Turning to `CCN(Cc1ccncc1)C(=O)C(CO)c1ccccc1` (stereo not given) [Tropicamide], the habituation amounted to 2.39.

`CCCN(CCc1cccs1)[C@H]1CCc2c(O)cccc2C1` [Rotigotine hydrochloride]: the habituation is -11.4.

Regarding `CC(=O)O[C@H]1C(=O)[C@@]2(C)[C@H]([C@H](OC(=O)c3ccccc3)[C@]3(O)C[C@H](OC(=O)[C@H](O)[C@@H](NC(=O)c4ccccc4)c4ccccc4)C(C)=C1C3(C)C)[C@]1(OC(C)=O)CO[C@@H]1C[C@@H]2O` [Taxol], the habituation was -3.28.

As for `Nc1ncn([C@H]2C[C@H](O)[C@@H](CO)O2)c(=O)n1` [Decitabine], the habituation amounted to 7.42.

Regarding `O=C1CCc2cc(OCCCCc3nnnn3C3CCCCC3)ccc2N1` [Cilostazol], the habituation amounted to 0.0793.

`OCCN(CCO)c1nc(N2CCCCC2)c2nc(N(CCO)CCO)nc(N3CCCCC3)c2n1` [Dipyridamole]: the habituation came out at 5.96.

`C/C(O)=C(\C#N)C(=O)Nc1ccc(C(F)(F)F)cc1` [Teriflunomide]: the habituation was -2.85.

Regarding `C#C[C@]1(O)CC[C@H]2[C@@H]3CCC4=CC(=O)CC[C@@H]4[C@H]3CC[C@@]21CC` [Levonorgestrel], the habituation was -7.5.

Regarding `Cc1cccc(CN2CCN(C(c3ccccc3)c3ccc(Cl)cc3)CC2)c1` (stereo not given) [Meclizine dihydrochloride], the habituation was -12.4.

With `Clc1ccc(COC(Cn2ccnc2)c2ccc(Cl)cc2Cl)c(Cl)c1` (stereo not given) [Miconazole nitrate], the habituation is -11.4.

For `CCOC(=O)C1=C(COCCN)NC(C)=C(C(=O)OC)C1c1ccccc1Cl` (stereo not given) [Amlodipine besylate], the habituation is -2.71.

Regarding `CC(C)c1nc(N(C)S(C)(=O)=O)nc(-c2ccc(F)cc2)c1/C=C/[C@@H](O)C[C@@H](O)CC(=O)O` [Rosuvastatin calcium], the habituation was 1.27.

In the case of `CC(C)(C(=O)c1cccnc1)c1cccnc1` [Metyrapone], the habituation turned out to be 0.481.

`Nc1nc2c(ncn2COCCO)c(=O)[nH]1` [Acyclovir]: the habituation worked out at 2.18.

For the compound `COc1c(C)c2c(c(O)c1C/C=C(\C)CCC(=O)OCCN1CCOCC1)C(=O)OC2` [Mycophenolate mofetil], the habituation was 4.4.

As for `CN1CCC[C@@H]1Cc1c[nH]c2ccc(CCS(=O)(=O)c3ccccc3)cc12` [Eletriptan hydrobromide], the habituation is 7.41.

Regarding `OCCOCCN1CCN(C2=Nc3ccccc3Sc3ccccc32)CC1` [Quetiapine hemifumarate], the habituation was -4.22.

Consider `CN(CCOc1ccc(CC2SC(=O)NC2=O)cc1)c1ccccn1` (stereo not given) [Rosiglitazone], for which the habituation turned out to be 2.04.

In the case of `Nc1nc(F)nc2c1ncn2[C@@H]1O[C@H](CO)[C@@H](O)[C@@H]1O` [Fludarabine], the habituation was -0.666.

`CCC(C)(C)C(=O)O[C@H]1C[C@@H](C)C=C2C=C[C@H](C)[C@H](CC[C@@H]3C[C@@H](O)CC(=O)O3)[C@H]21` [Simvastatin]: the habituation was -1.02.

In the case of `CC1=Nc2ccc(Cl)cc2S(=O)(=O)N1` [Diazoxide], the habituation worked out at 8.87.
